Compounds with a hit are over-represented: about 8.2% of the library has one in this group of screens.
SW480 rereplic = A quantitative high throughput screen for small molecules that induce DNA re-replication in SW480 colon adenocarcinoma cells | SW480 DNA re-replication, Hoechst DNA content imaging, 48 h | Potency, µM (titrated, usually from 46.1 µM), usual class: activators | hit rate 1.8% among 340,000; also: nearly all actives have a fitted effect of over 55% in size
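Compounds, transferred as 23 nL by pin tool, were incubated with cells for 48 hr; DNA content per nucleus was then quantified by Hoechst staining and fluorescence plate imaging.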
MCF10A rereplic = A quantitative high throughput screen for small molecules that induce DNA re-replication in MCF 10a normal breast cells; Potency, µM (titrated, usually from 46.1 µM), hits mostly activators; MCF 10A DNA re-replication, Hoechst nuclear intensity, 48 h; hit rate 2.9% among 350,000; AID 624296, 2012; also: nearly all actives have a fitted effect of over 50% in size
ELG1 repair inh = qHTS screen for small molecules that inhibit ELG1-dependent DNA repair in human embryonic kidney (HEK293T) cells expressing luciferase-tagged ELG1; AID 504467, 2011; Potency, µM (series often up to 46.1 µM), hits mostly inhibitors; HEK293T ELG1-luciferase reporter, luminescence, 16 h; DNA damage induced by 5-fluorouridine; hit rate 2.3% among 330,000; also: nearly all actives have a fitted effect of over 55% in size
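Luminescence from the luciferase reporter, measured 30 min after ONE-Glo reagent at room temperature, was the read-out. Beforehand, 2,000 cells per well were exposed for 16 hr at 37 °C to 5-fluorouridine together with compound or vehicle.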
KB-3-1 tox = qHTS assay for MDR1-selective chemotherapeutics: Primary screen using the parental adenocarcinoma cell KB-3-1. KB-3-1 viability, CellTiter-Glo ATP luminescence, 72 h. Potency, µM (top dose mostly 46.1 µM), most hits filed as cytotoxic. hit rate 1.4% among 400,000; also: nearly all actives have a fitted effect of over 60% in size
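Parental KB-3-1 adenocarcinoma cells in phenol-red-free DMEM with 10% FBS were pin-treated with compounds at several concentrations, incubated 72 h at 37 °C, and viability read by CellTiter-Glo luminescence; concentration-effect curves were fitted after normalization.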
KB-V1 MDR tox = qHTS assay for MDR1-selective chemotherapeutics: Primary screen using the drug-selected MDR subline cells KB-V1; KB-V1 MDR cells viability, CellTiter-Glo, 72 h; Potency, µM (doses to about 46.1 µM), usual class: cytotoxic; hit rate 3.4% among 400,000; AID 1347076, 2019; also: nearly all actives have a fitted effect of over 60% in size
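Readout: CellTiter-Glo luminescence, 10 min after addition. Cells: KB-V1 MDR subline, 72 h at 37 degrees C with compound. Analysis: corrected, normalized data fitted to concentration-effect curves.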
Hits are given with their value; 0 = inactive; ? = inconclusive; - = not tested or not shown; [ ] = another dose, or the depositor's remark. Calls follow the shape of the dose curve; as a rule, active = well fitted curve in the direction sought with a large enough effect; inconclusive = small, poorly fitted or top-dose-only effect, or another doubt; inactive = no such curve, though single readings can be large; an effect the other way counts as inactive or inconclusive.

SMILES	SW480 rereplic	MCF10A rereplic	ELG1 repair inh	KB-3-1 tox	KB-V1 MDR tox
O=C(NC1CC1(c1ccccc1)c1ccccc1)c1ccccc1 (stereo unspecified)	0	0	-	?	16µM
COc1ccc(CN2C(=O)c3ccccc3C2c2nnnn2Cc2ccccc2)cc1OC (stereo unspecified)	-	-	-	0	?
COc1ccc(-c2nn(-c3ccccc3)cc2C2NC(=O)NC(C)=C2C(=O)OC(C)C)cc1Cl (stereo unspecified)	-	-	-	?	0
Cc1csc(NC(=O)CSc2nnc(-c3ccoc3C)n2C(C)c2ccccc2)n1 (stereo unspecified)	15µM	?	0	0	0
Cc1ccccc1C(=O)NCC(=O)OC(C)C(=O)Nc1cccc(S(=O)(=O)N2CCOCC2)c1 (stereo unspecified)	0	0	0	0	0
COc1ccc(CN2CCN(C(=O)c3ccc(S(=O)(=O)N4CCCCCC4)cc3)CC2)cc1F	0	0	6.5µM	23µM	?
Cc1ccc2nc3sc(C(=O)NCc4ccco4)cc3cc2c1	-	-	-	0	0
CCCCNC(=O)C(NC(=O)Cc1cc(OC)cc(OC)c1)C(=O)c1ccccc1 (stereo unspecified)	-	-	-	0	?
CC(=O)Oc1ccc(-c2csc(Nc3ccc(S(N)(=O)=O)cc3)n2)cc1	0[1.84 µM]	0	0	0	0
N#Cc1c(C(F)(F)F)cc(-c2cccs2)nc1SC(C(=O)O)c1ccccc1 (stereo unspecified)	0	21µM	-	0	0
O=C(Nc1ccc2ccccc2c1)OC1CCS(=O)(=O)C1 (stereo unspecified)	-	-	-	-	0
COCc1ccc(C(=O)Nc2ccccc2C(=O)NCc2cccnc2)cc1	0	0	0	0	?
COc1ccc([C@H]2CC(=O)C[C@@H](CCn3cc(Cc4ccccc4)nn3)O2)cc1	-	-	-	0	?
COc1ccc2cc(-c3ccn[nH]3)ccc2c1	0	0	?	7.31µM	?
Cc1cc(NC(=O)CC(C)(C)C)nc2c1c(=O)oc1ccccc12	?	0	0	0	0
CCCCC(=O)NC(c1ccccc1Cl)c1ccc2cccnc2c1O (stereo unspecified)	?	?	3.3µM	?	?
COc1ccc(C2=NN(C(=O)c3ccco3)C(c3cc4ccccc4nc3Cl)C2)cc1 (stereo unspecified)	0	0	0	0	0
CN(C)c1nccc(N(Cc2ccccc2)Cc2ccccc2)c1C#N	0	?	?	?	13µM
CCOCCCNC(=O)/C(C#N)=C/c1cc(C)c(O)c(C)c1	?	23µM	0	0	0
Cc1ccc2nc(/C(C#N)=C/c3ccc(O)c(O)c3)[nH]c2c1	23.1µM	?	?	?	0
CC[n+]1ccccc1/C=C1\Sc2ccc(C)cc2N1C	0	?	2.1µM	?	0
CCCCCC(=O)Nc1nc(C)c(-c2csc(Nc3ccccc3OC)n2)s1	0	?	?	0	0
O=C(OCn1ncc(Br)c(Br)c1=O)c1ccccc1Cl	5.6µM	7.9µM	?	18µM	5.8µM
CC(C)Cn1c(CCC(N)=O)nnc1SC(C)C(=O)Nc1ccc2c(c1)OCO2 (stereo unspecified)	0	0	0	0	?
O=C(NNC(=O)c1ccccc1[N+](=O)[O-])Nc1ccc(Cl)cc1	0	0	?	0	0
SMILES	SW480 rereplic	MCF10A rereplic	ELG1 repair inh	KB-3-1 tox	KB-V1 MDR tox
O=C(CN1CCN(S(=O)(=O)c2ccc(Cl)cc2)CC1)NC(=O)NC1CCCCC1	0	0	?	?	2.3µM
O=C(NNCS(=O)(=O)O)c1ccncc1	0	0	-	-	-
COc1ccc(N(C(=O)c2snc(C(N)=O)c2N)C(C(=O)NCc2ccc(F)cc2)c2ccc(O)cc2)cc1 (stereo unspecified)	?	0	?	?	0
CCOC(=O)C1CCN(CC(=O)N2CCCc3c2c(=O)oc2ccc(OCc4ccccc4)cc32)CC1	-	-	-	0	0
CCC(C)NC(=O)CSC1=Nc2ccccc2C2=NC(c3ccccc3)C(=O)N12 (stereo unspecified)	0	0	0	0	16.4µM
COc1cc(C2CC(=O)c3cnc(N4CCN(Cc5ccccc5)CC4)nc3C2)cc(OC)c1OC (stereo unspecified)	2.91µM	13µM	3.26µM	5.8µM	?
O=C(COC(=O)c1ccco1)NCCc1ccc(Cl)cc1	0	0	0	0	?
Cc1ccccc1CCN1CCCC(CN(C)C(=O)c2ccc3ncccc3c2)C1 (stereo unspecified)	0	0	0	0	0
C/C(=N\NC(=O)c1ccccc1)c1nc2ccccc2n1C	13µM	0	0	0	?
c1ccc(-c2ccc3cnccc3n2)cc1	-	-	-	0	0
Cc1ccc(-c2nn(CC(=O)N(C)C)c(=O)c3ccccc23)cc1S(=O)(=O)N(C)C	0	0	0	0	0
O=C(Cn1cccc1C(=O)c1ccccc1)NCc1ccccc1	0	0	?	0	23.1µM
COc1ccccc1CN(C)CC(=O)Nc1ccc(Cl)cc1C(F)(F)F	0	?	0	0	0
CCOC(=O)c1c(-c2ccccc2)c(C(C)=O)c(=O)n(C)c1C	0	0	0	0	0
CCOc1ccc(C(=O)Nc2ccc(Cl)c(-c3nc4cc(C)cc(C)c4o3)c2)cc1	-	-	-	0	0
COc1ccc(Cn2c(N)c(S(=O)(=O)c3cccs3)c3nc4ccccc4nc32)cc1	?	?	0	0	0
O=C(Cn1cnc2c(cnn2-c2ccccc2)c1=O)N1CCCc2ccccc21	0	0	20.6µM	0	?
COC(=O)c1ccc(N2CCC(C)CC2)c(N)c1	?	20.6µM	?	0	?
Cc1oc(=O)c(NC(=O)c2cccc(Cl)c2)cc1C(=O)c1ccccc1	20.6µM	?	?	0	?
CN(C)CCCn1cnc2c(c1=N)C(c1ccccc1)c1ccc3ccccc3c1O2 (stereo unspecified)	0	18µM	?	0	0
NS(=O)(=O)c1ccc(N2N=C(c3ccccc3)CC2c2ccccc2)cc1 (stereo unspecified)	13µM	8.2µM	?	?	?
COc1ccc(Nc2ncnc3onc(-c4ccc(Cl)cc4)c23)cc1Cl	-	-	-	10µM	0
Cc1cc(C)nc(N2CCC(C(=O)N3CCN(c4cc(Cl)ccc4C)CC3)CC2)n1	?	?	?	?	4.1µM
O=C(NCc1ccccc1Cl)c1ccc(NC(=O)N2CCCCc3ccccc32)cc1	-	-	-	0	0
COc1ccccc1CNC(=O)C1(C)CCN1C(=O)Cc1ccc(-c2ccccc2)cc1 (stereo unspecified)	-	-	-	?	0
Cc1ccc(-c2nc(CSCC(=O)Nc3cc(C)on3)c(C)o2)cc1	0	0	?	0	23µM
CC1=C(C(=O)N(C)C)CC(CC(=O)NCCCCc2ccccc2)C(=O)N1Cc1ccc(C(C)(C)C)cc1 (stereo unspecified)	-	-	-	0	?
CC(C)NC(=O)C1(C#N)C=C1c1ccccc1 (stereo unspecified)	-	-	-	8.2µM	?
CC(=O)N/C(=C/c1ccc(OS(=O)(=O)c2ccc(C)cc2)cc1)C(=O)Nc1ccc(C(=O)O)cc1	0	0	?	0	0
CC(C)(C)c1ccc(-c2noc(-c3ccc4c(c3)CCO4)n2)cc1	4.6µM	?	?	0	?

Bioassay records: PubChem BioAssay, National Center for Advancing Translational Sciences (NCATS)
